SW480 rereplic = inducers of DNA re-replication in SW480 colon cancer cells; SW480 DNA re-replication, Hoechst DNA content imaging, 48 h; Potency, µM (top dose mostly 46.1 µM), inactives show top-dose re-replication activation, usual class: activators; hit rate 1.8% among 340,000; note: potency is the fitted concentration of half-maximal effect; % of control where 0% means no effect; nearly all actives have a fitted effect of over 55% in size
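Cells (250 per well) received 23 nL compound or DMSO by pin tool and were kept 48 hr at 37 C, 5% CO2. Nuclei were then stained with Hoechst for 40 min and scanned for DNA content.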
KCNH2 3.1 block = blocks the human KCNH2 3.1 channel isoform; U2OS KCNH2 3.1, thallium flux FluxOr; active compounds read low; activity change, % (tested at about 1.8 µM); hit rate 0.95% among 340,000; AID 720553;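 active = maximum activity change below -70%; inconclusive = maximum activity change from -70% to -50%; inactive = maximum activity change above -50%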;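 note: thallium influx rate constant from kinetic fluorescence after stimulation buffer; % is set by controls: 0 for no effect and ±100 for the full control effect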
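Channel expression came from 3.1 mutant virus (1.77 x 10^8 /mL) applied to suspended U2OS cells for 4 h. Flux was tracked with FluxOr dye plus Red40 quencher, and kinetic rate constants normalized to controls.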
MCF10A rereplic = induces DNA re-replication in MCF 10a normal breast cells; MCF 10A DNA re-replication, Hoechst nuclear intensity, 48 h; Potency, µM (titrated, usually from 46.1 µM), for the others: top-dose activity, positive = re-replication, actives largely listed as activators; hit rate 2.9% among 350,000; note: potency is the fitted concentration of half-maximal effect; % of control where 0% means no effect; nearly all actives have a fitted effect of over 50% in size
KB-3-1 tox = KB-3-1 parental cell cytotoxicity; KB-3-1 viability, CellTiter-Glo ATP luminescence, 72 h; Potency, µM (highest dose often 46.1 µM), hits mostly cytotoxic; hit rate 1.4% among 400,000; AID 1347075; note: potency is the fitted concentration of half-maximal effect; % is set by controls: 0 for no effect and ±100 for the full control effect; nearly all actives have a fitted effect of over 60% in size
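Here the drug-naive KB-3-1 line serves as comparator for MDR sub-line selectivity; cells received compound titrations, 72 h at 37 °C, then CellTiter-Glo readout.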
KB-V1 cytotox = kills drug-selected multidrug resistant KB-V1 cells | KB-V1 MDR cells viability, CellTiter-Glo, 72 h | Potency, µM (series often up to 46.1 µM), usual class: cytotoxic | hit rate 3.4% among 400,000 | AID 1347076; note: potency is the fitted concentration of half-maximal effect; % is set by controls: 0 for no effect and ±100 for the full control effect; nearly all actives have a fitted effect of over 60% in size
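Cytotoxicity toward P-gp-expressing KB-V1 cells was determined as loss of CellTiter-Glo luminescence after 72 h at 37 degrees C. Compounds were tested in quantitative HTS format across a concentration range, with curves fitted to normalized data.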
KCNH2 WT inh = KCNH2 (human, wildtype) channel inhibition. AID 720551. U2OS, BacMam KCNH2, thallium flux FluxOr; active compounds read low. activity change, % at 1.84 µM. Q12809. hit rate 0.37% among 340,000;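 active = maximum activity change below -70%; inconclusive = maximum activity change between -70% and -50%; inactive = maximum activity change above -50%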; note: % is set by controls: 0 for no effect and ±100 for the full control effect
Target sequence (Q12809 whole entry, looked up): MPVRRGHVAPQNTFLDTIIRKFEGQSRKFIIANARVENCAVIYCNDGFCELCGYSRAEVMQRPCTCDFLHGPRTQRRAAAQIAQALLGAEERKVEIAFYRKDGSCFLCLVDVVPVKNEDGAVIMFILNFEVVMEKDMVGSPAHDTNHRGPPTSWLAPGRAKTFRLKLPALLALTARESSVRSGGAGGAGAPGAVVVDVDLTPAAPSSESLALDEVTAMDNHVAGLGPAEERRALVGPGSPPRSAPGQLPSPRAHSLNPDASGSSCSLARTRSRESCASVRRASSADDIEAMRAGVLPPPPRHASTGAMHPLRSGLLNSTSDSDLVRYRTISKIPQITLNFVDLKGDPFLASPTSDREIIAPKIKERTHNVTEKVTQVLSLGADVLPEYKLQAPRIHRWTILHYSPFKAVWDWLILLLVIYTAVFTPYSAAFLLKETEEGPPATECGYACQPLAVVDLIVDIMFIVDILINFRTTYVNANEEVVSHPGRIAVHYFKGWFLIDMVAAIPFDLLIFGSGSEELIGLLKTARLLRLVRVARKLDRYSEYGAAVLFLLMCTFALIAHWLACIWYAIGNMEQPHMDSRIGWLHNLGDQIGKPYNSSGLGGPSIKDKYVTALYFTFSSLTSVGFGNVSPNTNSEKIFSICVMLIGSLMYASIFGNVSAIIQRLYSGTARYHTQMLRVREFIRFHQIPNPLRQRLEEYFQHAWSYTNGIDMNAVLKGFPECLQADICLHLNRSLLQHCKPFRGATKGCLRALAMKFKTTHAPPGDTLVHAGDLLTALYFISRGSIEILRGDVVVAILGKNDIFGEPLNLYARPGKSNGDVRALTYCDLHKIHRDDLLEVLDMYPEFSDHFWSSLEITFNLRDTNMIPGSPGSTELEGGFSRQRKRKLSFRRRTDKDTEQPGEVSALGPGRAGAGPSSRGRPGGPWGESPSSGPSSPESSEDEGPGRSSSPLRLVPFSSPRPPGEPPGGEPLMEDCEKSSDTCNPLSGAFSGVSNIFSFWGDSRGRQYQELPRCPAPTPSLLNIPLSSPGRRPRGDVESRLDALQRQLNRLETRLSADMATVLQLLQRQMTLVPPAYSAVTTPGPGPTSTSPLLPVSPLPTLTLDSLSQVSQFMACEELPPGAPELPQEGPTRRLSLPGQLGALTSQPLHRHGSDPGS
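U2OS cells were transduced with wild-type KCNH2 virus (2.03 x 10^8 / mL) for 4 h at room temperature, then cultured overnight at 37 C. Thallium flux was read with FluxOr dye. Rate constants were normalized to DMSO controls.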
Numbers without * were called inactive; i = inactive; ? = inconclusive; · = not tested or not shown; [ ] = another dose, or the depositor's remark. An excerpt weighted towards active compounds, which were near 7.6% of everything screened. Unless noted, calls come from the whole dose curve; as a rule, active = well fitted curve in the direction sought with a large enough effect; inconclusive = small, poorly fitted or top-dose-only effect, or another doubt; inactive = no such curve, though single readings can be large; an effect the other way counts as inactive or inconclusive.

SMILES | SW480 rereplic | KCNH2 3.1 block | MCF10A rereplic | KB-3-1 tox | KB-V1 cytotox | KCNH2 WT inh
O=[N+]([O-])c1cc2no[n+]([O-])c2cc1N1CCCCC1 | 6.51µM* | 18.1 | 3.26µM* | ? | i | 17.4
CCN(C[C@H]1N[C@@](C)(C(=O)OC)[C@H]2C(=O)N(C)C(=O)[C@@H]12)C(=O)Nc1ccc(OC)cc1 | -9.8% | 8.9 | 2.7% | i | i | 1.9
CCOC(=O)C1=C[C@@H](CC)N(S(=O)(=O)c2ccc(C)cc2)[C@H]1c1cccc(Cl)c1 | · | · | · | ? | i | ·
CCc1ccc(Nc2nnc(SCC(=O)Nc3sccc3C(N)=O)s2)cc1 | ? | -18.9 | 16.4µM* | ? | ? | 3.5
O=C(/C=C/c1cccc([N+](=O)[O-])c1)Nc1cccc(NC(=O)c2ccco2)c1 | 18.5% | 3.7 | 16.4µM* | ? | ? | 35.7
Cc1ccc(S(=O)(=O)N2CCCCC2)cc1C(=O)N(C)CC(=O)Nc1ccc(Cl)c(C(F)(F)F)c1 | ? | 15.0 | 23.1µM* | ? | ? | -10.2
CCNC(=S)N1CCN(S(=O)(=O)c2cccc(C(F)(F)F)c2)CC1 | -1.1% | -1.5 | 4.4% | i | 23.1µM* | 2.7
Cc1cc(N2CCOCC2)nc2ccc(NC(=O)C3CCC(C)CC3)cc12 (stereo not given) | ? | -106.7* | ? | i | i | -13.7
Cc1ccccc1NCC(=O)N/N=C\c1ccc2c(c1)OCO2 | -9.7% | 5.7 | -4.0% | i | i | 6.9
COC(=O)C1(C)CCCC2(C)C1CCC13OCC(CC21)C(O)(C(C)C)C3O (stereo not given) | · | -0.2 | · | i | i | 9.5
OC1(c2ccccc2)CCN(Cc2ccccc2)C2CCCCC21 (stereo not given) | -35.4% | -7.3 | 11.5% | i | 23.1µM* | 10.9
CCOc1ccc(-n2c(=O)c3c(C)c(C)sc3n(CC(=O)NCCc3ccccc3)c2=O)cc1 | · | · | · | i | i | ·
Cc1ccc2occ(CC(=O)N(Cc3ccccc3Cl)C3CCS(=O)(=O)C3)c2c1 (stereo not given) | · | · | · | i | i | ·
COc1ccccc1NC(=O)c1ccc(CN(c2cc(Cl)ccc2C)S(=O)(=O)c2ccccc2)cc1 | -8.1% | -29.0 | -3.8% | i | i | -0.1
Cc1cccc(OCC(=O)NCCCNC(=O)c2ccc(C)nc2)c1 | 6.2% | -12.9 | -3.9% | i | i | -8.7
Cc1nc(Nc2ccc(O)cc2)c2c3c(sc2n1)CCCC3 | 4.4% | 2.7 | ? | i | i | 0.1
CCOC(=O)CNC(=S)N(Cc1cccs1)C1CCCCC1 | -40.7% | -11.2 | -1.2% | i | 7.31µM* | -1.0
CC(C)Cn1cc(-c2cccc3nccn23)cn1 | · | · | · | i | i | ·
COc1ccccc1C(=O)Nc1c(C(=O)Nc2ccccc2F)oc2ccccc12 | · | · | · | ? | i | ·
N#Cc1ccccc1NC(=O)c1ccc2c(Cl)c3c(nc2c1)CCCC3 | -1.4% | -6.1 | 1.3% | i | 8.2µM* | 5.9
CCCn1nnc(NC(=O)/C=C/c2ccco2)n1 | 20.6µM* | 2.9 | 29.9% | i | i | -1.6
CCOc1cc(Cl)c(S(=O)(=O)NCCCN2CCOCC2)cc1Cl | -6.6% | -2.0 | ? | i | i | 4.4
CC(C)COc1ccc(-c2nnc(-c3ccco3)o2)cc1 | ? | -3.5 | -178.1%[0.0737 µM] | i | i | -2.2
O=Nc1c(-c2c(O)[nH]c3cc(Br)ccc23)[nH]c2ccccc12 | ? | 3.8 | -7.7% | ? | 20.6µM* | -12.7

Screens: PubChem BioAssay, National Center for Advancing Translational Sciences (NCATS)
